Here are results for 40 molecules from PubChem BioAssay (EPA / NIEHS).

Active and inactive are the calls of the source. How the source made its calls: active means hit-call score of the fitted dose curve at least 0.9, where 1 is the maximum; inactive means score below 0.9.

This assay is described as follows: ATG_Oct_MLP_CIS: Attagene CIS-FACTORIAL HepG2 Assay for human Octamer-Binding Transcription Factor (Oct) (AID 2282993). The following applies: HepG2 Attagene cis-factorial Oct reporter, mRNA; actives raise or lower the signal. As to the method: ATG_CIS is a cell-based, multiplexed-readout assay that uses HepG2, a human liver cell line, with measurements taken at 24 hours after chemical dosing in a 24-well plate.ATG_Oct_MLP_CIS is one of 52 assay component(s) measured or calculated from the ATG_CIS assay. It is designed to make measurements of mRNA induction, a form of inducible reporter, as detected with fluorescence intensity signals by Reverse transcription polymerase chain reaction (RT-PCR) and Capillary electrophoresis technology.Data from the assay component ATG_Oct_MLP_CIS was analyzed into 1 assay endpoint. This assay endpoint, ATG_Oct_MLP_CIS, was analyzed with bidirectional fitting relative to DMSO as the negative control and baseline of activity. Using a type of inducible reporter, measures of mRNA for gain or loss-of-signal activity can be used to understand the reporter gene at the transcription factor-level as they relate to the gene POU2F1. Furthermore, this assay endpoint can be referred to as a primary readout, because this assay has produced multiple assay endpoints where this one serves a reporter gene function. To generalize the intended target to other relatable targets, this assay endpoint is annotated to the dna binding intended target family, where the subfamily is POU domain protein.
Human liver HepG2 cells are transiently transfected with multiple reporter transcription units (MRTUs) in 6-well plates using FuGene 6 reagent (Roche; 3 ml FuGene/1 mg DNA). The MRTU constructs are regulated by a cis-regulating element (promoter). […] A major difference between the CIS and TRANS system is that in CIS activities of endogenous TFs are measured, whereas the TRANS assay evaluates changes in activities of exogenous, chimeric NR-Gal4 proteins. […] At the end of 24 hour incubation, total RNA was isolated using TriZol reagent (Invitrogen). The isolated RNA is then reverse-transcribed using oligo(dT) primer and Mo-MLV reverse transcriptase (Invitrogen) with DNAse I (Ambion) treatment for 30 min. The one-tenth of the produced cDNA was amplified by PCR using Taq DNA polymerase (Invitrogen) and two reporter sequence-specific primers. The PCR products were fluorescently labeled by primer extension with 6-arboxyfluorescein (6-FAM) 5'-labeled reporter sequence-specific primer (2 min at 95 C, 20 s at 68 C and 10 min at 72 C) and these products were digested with 5U of HpaI (New England Biolabs) for 2h at 37 C. The fragments were purified using Qiaquick PCR columns (Qiagen), analyzed on an ABI 3130xL genetic analyzer (Applied Biosystems) with peak positions identified by using a set of X-rhodamine (ROX)-labeled MapMarker1000 molecular weight standards (BioVentures). The raw capillary electrophoresis data was processed using Attagraph software (Attagene).
For the molecule `C=C(C)[C@@H]1CCC2=CCC[C@@H](C)[C@]2(C)C1`, the call was inactive. `O=CC1CC1`: the outcome was inactive. In the case of `C=COCCCC`, the call was inactive. With `O=P(O)(O)Oc1ccccc1`, the molecule was called inactive. Still for that read-out and setting: under `CCCCC/C=C\C/C=C\CCCCCCCC(=O)OC` stands “inactive”; under `Cc1ccc(N/N=c2\c(=O)cc/c(=N/Nc3ccc(S(=O)(=O)O)cc3)c2=O)c(C)c1`, “inactive”. Same read-out and setting: under `O=S1(=O)OC(c2ccc(O)cc2)(c2ccc(O)cc2)c2ccccc21` stands “inactive”; under `FC(F)=C(F)OC(F)(F)C(F)(F)C(F)(F)F`, “inactive”. Consider `CCCCCCCCC(=O)OCC`, for which the outcome was inactive. Regarding `CC(C)COC(=O)C=Cc1ccccc1`, the call was inactive. Same read-out and setting: under `Clc1nc2ccccc2s1` stands “inactive”; under `CC(C)(C)c1n[nH]c(=O)n(N)c1=O`, “inactive”.

Regarding `ON(Cc1ccccc1)Cc1ccccc1`, the molecule was called inactive. Regarding `C=CC(C)(C)C`, the call was inactive. Regarding `CCCC(=O)OCc1ccccc1`, the molecule was called inactive. Still for that read-out and setting: under `CCCCC/C=C\CCC=O` stands “inactive”; under `O=C(Cl)c1cc(C(=O)Cl)cc(C(=O)Cl)c1`, “inactive”; under `CCCCCCOC(=O)C(C)CC` (stereo not given), “inactive”. Regarding `CC(C)c1ccc(C=O)cc1`, the result was inactive. The same measure, in the same setting: under `[Cl][Bi]([Cl])([c]1ccccc1)([c]1ccccc1)[c]1ccccc1` stands “inactive”; under `NC(=O)c1ccccc1O`, “inactive”.

For `CC(C)(C)C(=O)CCc1ccc(Cl)cc1`, the call was inactive. Same read-out and setting: the same measure for `CNC(=S)NN`: “inactive”; for `CCCCCC/C=C/C=O`: “inactive”. What is called AC50 is the midpoint of the concentration-response curve, whichever way the signal moves. Consider `Oc1ccc(Cl)cc1Cc1cc(Cl)ccc1O`, for which the AC50 was 7.99 µM (active). Turning to `O=C(OCC1CCC2OC2C1)C1CCC2OC2C1` (stereo not given), the molecule was called inactive. For the molecule `Cc1cccc(C(=O)O)c1`, the molecule was classed as inactive. On the same count and under the same terms, the same measure for `O=c1[nH]c(=O)c2[nH]c(=O)[nH]c2[nH]1`: “inactive”; for `O=[N+]([O-])C1(Br)COCOC1`: “inactive”. Turning to `CN(C)c1ccc(C(=N)c2ccc(N(C)C)cc2)cc1`, the concentration at half-maximal activity (AC50) is 0.143 µM (active). In the case of `CCC(C)C=O` (stereo not given), the result was inactive. For the molecule `CC(C)(C)C1CCCCC1=O` (stereo not given), the molecule was classed as inactive. As for `Cc1cccc(N)n1`, the call was inactive.

On to `CCCCCCCCCCCCCCCC(=O)OCC`, for which the outcome was inactive. The same measure, in the same setting: under `S=C(NC1CCCCC1)NC1CCCCC1` stands “inactive”; under `Cc1cc(C)c(C)c(O)c1`, “inactive”; under `CC/C=C\CCOC(=O)CCCCC`, “inactive”. Still for that read-out and setting: the same measure for `C=C[C@](C)(O)CC[C@@H]1[C@@]2(C)CCCC(C)(C)[C@@H]2CC[C@@]1(C)O`: “inactive”; for `COC(=O)c1c(C)cc(O)c(C)c1O`: “inactive”; for `CCC(=O)Oc1ccc(/C(CC)=C(\CC)c2ccc(OC(=O)CC)cc2)cc1`: “inactive”.
